# Assay results: the supplement of paper PMC8728848
# The sample as a whole holds a higher share of the strongest signals than the screen did.
# B1: Clec49 (Caenorhabditis elegans) (protein)
# chain: MTRLTLLLFGLLGAATAQTCNTGGIYNEQFNRCYQYFTAPAQFSFAEQQCNLLGGHLASVQNGQENALLQSNAANSFKRSNYSDYWIGATDLETSGTWKWTDPSVTFDYSNWQLGEPQSGSDCAIQDKGDGTWSAIGCTSYRPYVCVTPVIMTATCPPITTPIPTTCPTPAPCPIKQCVPSCDQGWTYFSPTDFCYRVYHGEKFNDAEASCVLLGGHLASIHSLTENTFVNNIASCGIKEGKYEHLAWIGMRKVGQDWVWTDGTPSDYFNWAPKQPDNPKKELCVQTAPDLSHDKWYENWNNLECNEVMRAYICKKASIHN
# B2: STA (Solanum tuberosum) (protein)
# chain: NASAPLPYPQCGLKKGGGKCIKTGECCSIWGWCGTTSDYCAPGYCQKQCPGPYPQGRCGWQANGKSCPTGTGQCCSNAGWCGTTSDYCAPNNCQSQCKLPPPPPSPPPPPPSPPPPSPPPPPPSPPPPSPSPPPPPPSPPPPSPPPPSPPPPSPPPPPSPSPPPPPPSPPPPPPPLPYPQCGMKKGGGKCIKTGECCSIWGWCGTTSKYCSPGYCQMQCPDPYPEGRCGWQANGKSCPTGTGQCCSNAGWCGTTSAYCAPVNCQAQCNTTTLTSPIKNRMRGIESFMLNVV
# Assays:
# Assay in all cases: glycan array binding signal (z-score within array); higher = stronger binding
# Details in all cases: glycan notation: IUPAC condensed, linker removed
# [1] = target: Fuc(a1-2)Gal(b1-4)[Fuc(a1-3)]GlcNAc(b1-2)[Fuc(a1-2)Gal(b1-4)[Fuc(a1-3)]GlcNAc(b1-4)]Man(a1-3)[Fuc(a1-2)Gal(b1-4)[Fuc(a1-3)]GlcNAc(b1-2)Man(a1-6)]Man(b1-4)GlcNAc(b1-4)GlcNAc
# Outline: (§1)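 The binding signal is a Z-score computed within each array and averaged over linkers. Arrays of the same protein sequence at different concentrations or buffers were also averaged together. Data originate from 3228 arrays in the Consortium for Functional Glycomics database, kept only where the protein sequence was available.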
# [2] = target: Fuc(a1-2)[Gal(a1-3)]Gal(b1-3)GalNAc(b1-3)Gal(a1-4)Gal(b1-4)Glc
# Outline: as §1
# [3] = target: Fuc(a1-2)[Gal(a1-3)]Gal(b1-3)GlcNAc(b1-2)Man(a1-3)[Fuc(a1-2)[Gal(a1-3)]Gal(b1-3)GlcNAc(b1-2)Man(a1-6)]Man(b1-4)GlcNAc(b1-4)GlcNAc
# Outline: as §1
# [4] = target: Fuc(a1-2)[Gal(a1-3)]Gal(b1-4)[Fuc(a1-3)]Glc
# Outline: as §1
# [5] = target: Fuc(a1-2)[GalNAc(a1-3)]Gal(b1-3)GlcNAc(b1-3)GalNAc
# Outline: as §1
# [6] = target: Fuc(a1-2)[GalNAc(a1-3)]Gal(b1-4)GlcNAc(b1-2)Man(a1-3)[Fuc(a1-2)[GalNAc(a1-3)]Gal(b1-4)GlcNAc(b1-2)Man(a1-6)]Man(b1-4)GlcNAc(b1-4)GlcNAc
# Outline: as §1
# Fuc(a1-3)GlcNAc = target: Fuc(a1-3)GlcNAc
# Outline: as §1
# [7] = target: Fuc(a1-3)[Gal(b1-4)]GlcNAc(b1-3)Gal(b1-4)[Fuc(a1-3)]GlcNAc
# Outline: as §1
# [8] = target: Fuc(a1-3)[Gal(b1-4)]GlcNAc6S
# Outline: as §1
# [9] = target: Gal(a1-3)Gal(b1-4)GlcNAc(b1-2)Man(a1-3)[Gal(a1-3)Gal(b1-4)GlcNAc(b1-2)Man(a1-6)]Man(b1-4)GlcNAc(b1-4)GlcNAc
# Outline: as §1
# [10] = target: Gal(a1-3)Gal(b1-4)[Fuc(a1-3)]GlcNAc
# Outline: as §1
# [11] = target: Gal(a1-3)Gal(b1-4)[Fuc(a1-3)]GlcNAc(b1-2)Man(a1-3)[Gal(a1-3)Gal(b1-4)[Fuc(a1-3)]GlcNAc(b1-2)Man(a1-6)]Man(b1-4)GlcNAc(b1-4)GlcNAc
# Outline: as §1
# Gal(a1-4)Gal(b1-4)Glc = target: Gal(a1-4)Gal(b1-4)Glc
# Outline: as §1
# Gal(b1-3)GlcNAc = target: Gal(b1-3)GlcNAc
# Outline: as §1
# [12] = target: Gal(b1-3)GlcNAc(b1-2)Man(a1-3)[GlcNAc(b1-4)][Gal(b1-3)GlcNAc(b1-2)Man(a1-6)]Man(b1-4)GlcNAc(b1-4)GlcNAc
# Outline: as §1
# [13] = target: Gal(b1-4)GlcNAc(b1-3)Gal(b1-4)GlcNAc(b1-2)Man(a1-3)[Gal(b1-4)GlcNAc(b1-3)Gal(b1-4)GlcNAc(b1-2)Man(a1-6)]Man(b1-4)GlcNAc(b1-4)GlcNAc
# Outline: as §1
# [14] = target: Gal(b1-4)GlcNAc(b1-3)Gal(b1-4)GlcNAc(b1-3)Gal(b1-4)GlcNAc(b1-2)Man(a1-3)[Gal(b1-4)GlcNAc(b1-3)Gal(b1-4)GlcNAc(b1-3)Gal(b1-4)GlcNAc(b1-2)Man(a1-6)]Man(b1-4)GlcNAc(b1-4)GlcNAc
# Outline: as §1
# [15] = target: Gal(b1-4)GlcNAc(b1-3)Gal(b1-4)GlcNAc(b1-3)Gal(b1-4)GlcNAc(b1-3)Gal(b1-4)GlcNAc(b1-3)Gal(b1-4)GlcNAc(b1-2)Man(a1-3)[Gal(b1-4)GlcNAc(b1-3)Gal(b1-4)GlcNAc(b1-3)Gal(b1-4)GlcNAc(b1-3)Gal(b1-4)GlcNAc(b1-3)Gal(b1-4)GlcNAc(b1-2)Man(a1-6)]Man(b1-4)GlcNAc(b1-4)GlcNAc
# Outline: as §1
# [16] = target: Gal3S(b1-4)[Fuc(a1-3)]Glc6S
# Outline: as §1
# [17] = target: Gal3S(b1-4)[Fuc(a1-3)]GlcNAc
# Outline: as §1
# Gal3S6S(b1-4)GlcNAc = target: Gal3S6S(b1-4)GlcNAc
# Outline: as §1
# Gal6S(b1-4)GlcNAc6S = target: Gal6S(b1-4)GlcNAc6S
# Outline: as §1
# GalNAc(b1-6)GalNAc = target: GalNAc(b1-6)GalNAc
# Outline: as §1
# [18] = target: GlcNAc(a1-4)Gal(b1-4)GalNAc
# Outline: as §1
# [19] = target: GlcNAc(a1-4)Gal(b1-4)GlcNAc
# Outline: as §1
# [20] = target: GlcNAc(b1-2)Man(a1-3)[GlcNAc(b1-4)][GlcNAc(b1-2)Man(a1-6)]Man(b1-4)GlcNAc(b1-4)[Fuc(a1-6)]GlcNAc
# Outline: as §1
# [21] = target: GlcNAc(b1-3)Gal(b1-4)GlcNAc(b1-2)Man(a1-3)[GlcNAc(b1-3)Gal(b1-4)GlcNAc(b1-2)Man(a1-6)]Man(b1-4)GlcNAc(b1-4)[Fuc(a1-6)]GlcNAc
# Outline: as §1
# [22] = target: GlcNAc(b1-3)Gal(b1-4)GlcNAc(b1-3)Gal(b1-4)GlcNAc(b1-3)Gal(b1-4)GlcNAc(b1-2)Man(a1-3)[GlcNAc(b1-3)Gal(b1-4)GlcNAc(b1-3)Gal(b1-4)GlcNAc(b1-3)Gal(b1-4)GlcNAc(b1-2)Man(a1-6)]Man(b1-4)GlcNAc(b1-4)[Fuc(a1-6)]GlcNAc
# Outline: as §1
# [23] = target: GlcNAc(b1-3)Gal(b1-4)GlcNAc(b1-3)Gal(b1-4)GlcNAc(b1-3)Gal(b1-4)GlcNAc(b1-2)[GlcNAc(b1-3)Gal(b1-4)GlcNAc(b1-3)Gal(b1-4)GlcNAc(b1-3)Gal(b1-4)GlcNAc(b1-6)]Man(a1-6)[GlcNAc(b1-3)Gal(b1-4)GlcNAc(b1-3)Gal(b1-4)GlcNAc(b1-3)Gal(b1-4)GlcNAc(b1-2)Man(a1-3)]Man(b1-4)GlcNAc(b1-4)[Fuc(a1-6)]GlcNAc
# Outline: as §1
# [24] = target: Neu5Ac(a2-3)Gal(b1-3)GalNAc(b1-4)[Neu5Ac(a2-3)]Gal(b1-4)Glc
# Outline: as §1
# [25] = target: Fuc(a1-2)Gal(b1-4)GlcNAc6S
# Outline: as §1
# [26] = target: Fuc(a1-2)Gal(b1-4)[Fuc(a1-3)]GalNAc(b1-3)Gal(b1-4)[Fuc(a1-3)]GlcNAc(b1-3)Gal(b1-4)[Fuc(a1-3)]GalNAc
# Outline: as §1
# [27] = target: Fuc(a1-2)[GalNAc(a1-3)]Gal(b1-4)GlcNAc
# Outline: as §1
# Gal(a1-3)Gal(b1-4)GlcNAc = target: Gal(a1-3)Gal(b1-4)GlcNAc
# Outline: as §1
# [28] = target: Gal(b1-4)GalNAc(b1-3)[Fuc(a1-2)]Gal(b1-4)GlcNAc
# Outline: as §1
# [29] = target: Gal(b1-4)GlcNAc(b1-6)GalNAc
# Outline: as §1
# Gal3S(b1-4)GlcNAc = target: Gal3S(b1-4)GlcNAc
# Outline: as §1
# Gal3S(b1-4)GlcNAc6S = target: Gal3S(b1-4)GlcNAc6S
# Outline: as §1
# Gal4S(b1-4)GlcNAc = target: Gal4S(b1-4)GlcNAc
# Outline: as §1
# [30] = target: GlcNAc(b1-3)[GlcNAc(b1-6)]GlcNAc
# Outline: as §1
# [31] = target: Man(a1-2)Man(a1-2)Man(a1-6)[Man(a1-3)]Man
# Outline: as §1
# Neu5Ac(a2-3)Gal = target: Neu5Ac(a2-3)Gal
# Outline: as §1
# [32] = target: Neu5Ac(a2-3)Gal(b1-4)GlcNAc6S
# Outline: as §1
# [33] = target: Neu5Ac(a2-3)Gal(b1-4)[Fuc(a1-3)]GlcNAc6S
# Outline: as §1
# [34] = target: Neu5Ac(a2-8)Neu5Ac(a2-8)Neu5Ac(a2-3)Gal(b1-4)Glc
# Outline: as §1
# [35] = target: Neu5Ac9Ac(a2-6)Gal(b1-4)GlcNAc
# Outline: as §1
binder,measurement,setting,value
B1,glycan array binding signal (z-score),[1],6.67
same,glycan array binding signal (z-score),[2],0.061
same,glycan array binding signal (z-score),[3],2.31
same,glycan array binding signal (z-score),[4],-0.454
same,glycan array binding signal (z-score),[5],4.18
same,glycan array binding signal (z-score),[6],0.062
same,glycan array binding signal (z-score),Fuc(a1-3)GlcNAc,-0.399
same,glycan array binding signal (z-score),[7],0.226
same,glycan array binding signal (z-score),[8],-0.462
same,glycan array binding signal (z-score),[9],0.541
same,glycan array binding signal (z-score),[10],0.246
same,glycan array binding signal (z-score),[11],2.45
same,glycan array binding signal (z-score),Gal(a1-4)Gal(b1-4)Glc,-0.394
same,glycan array binding signal (z-score),Gal(b1-3)GlcNAc,-0.244
same,glycan array binding signal (z-score),[12],3.15
same,glycan array binding signal (z-score),[13],2.54
same,glycan array binding signal (z-score),[14],2.57
same,glycan array binding signal (z-score),[15],0.133
same,glycan array binding signal (z-score),[16],-0.488
same,glycan array binding signal (z-score),[17],-0.647
same,glycan array binding signal (z-score),Gal3S6S(b1-4)GlcNAc,-0.612
same,glycan array binding signal (z-score),Gal6S(b1-4)GlcNAc6S,0.322
same,glycan array binding signal (z-score),GalNAc(b1-6)GalNAc,-0.155
same,glycan array binding signal (z-score),[18],-0.484
same,glycan array binding signal (z-score),[19],-0.068
same,glycan array binding signal (z-score),[20],0.223
same,glycan array binding signal (z-score),[21],0.489
same,glycan array binding signal (z-score),[22],-0.119
same,glycan array binding signal (z-score),[23],0.571
same,glycan array binding signal (z-score),[24],1.48
B2,glycan array binding signal (z-score),[25],0.551
same,glycan array binding signal (z-score),[26],-0.504
same,glycan array binding signal (z-score),[27],2.86
same,glycan array binding signal (z-score),Gal(a1-3)Gal(b1-4)GlcNAc,3.27
same,glycan array binding signal (z-score),[28],0.033
same,glycan array binding signal (z-score),[29],2.69
same,glycan array binding signal (z-score),Gal3S(b1-4)GlcNAc,2.55
same,glycan array binding signal (z-score),Gal3S(b1-4)GlcNAc6S,2.58
same,glycan array binding signal (z-score),Gal4S(b1-4)GlcNAc,3.08
same,glycan array binding signal (z-score),[30],-0.269
same,glycan array binding signal (z-score),[31],-0.506
same,glycan array binding signal (z-score),Neu5Ac(a2-3)Gal,-0.507
same,glycan array binding signal (z-score),[32],3.23
same,glycan array binding signal (z-score),[33],-0.49
same,glycan array binding signal (z-score),[34],-0.5
same,glycan array binding signal (z-score),[35],-0.498
